# This is a sample that favours compounds with a hit; in the whole collection about 1.2% have one here.
# rTrxR1 inhibitor: rat TrxR1 inhibition; Potency, µM (top dose mostly 114 µM), actives largely listed as inhibitors; AID 588453; 390,000 compounds, 1% hits; recombinant rTrxR1, NADPH fluorescence consumption, selenite substrate; further: nearly all actives have a fitted effect of over 65% in size
#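 Rat TrxR1 (90 nM in the dispensed reagent) was pre-reduced with 400 uM NADPH for 5 min at room temperature, then incubated with compound for 15 min. After 400 uM selenite was added, NADPH fluorescence (Ex 340/Em 450 nm) was followed for 8 min.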
# GALK inh: blocks human galactokinase activity; P51570; 270,000 compounds, 0.007% hits; Potency, µM (doses to about 57.5 µM), usual class: inhibitors; Purified GALK, Kinase-Glo residual ATP luminescence
#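 Compounds were pin-transferred into ATP buffer (35 uM final), then GALK plus galactose (5 nM, 100 uM final) was added. After 1 h at room temperature, Kinase-Glo Plus was added and luminescence read after 10 min.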
# NPSR antag: blocks cAMP signaling of the human neuropeptide S receptor. 220,000 compounds, 1% hits. Q6W5P4. Potency, µM (top dose mostly 38.3 µM), actives largely listed as inhibitors. CHO-NPSR cells, cAMP TR-FRET, antagonist mode; further: nearly all actives have a fitted effect of over 50% in size
# Target sequence (Q6W5P4 whole entry, looked up): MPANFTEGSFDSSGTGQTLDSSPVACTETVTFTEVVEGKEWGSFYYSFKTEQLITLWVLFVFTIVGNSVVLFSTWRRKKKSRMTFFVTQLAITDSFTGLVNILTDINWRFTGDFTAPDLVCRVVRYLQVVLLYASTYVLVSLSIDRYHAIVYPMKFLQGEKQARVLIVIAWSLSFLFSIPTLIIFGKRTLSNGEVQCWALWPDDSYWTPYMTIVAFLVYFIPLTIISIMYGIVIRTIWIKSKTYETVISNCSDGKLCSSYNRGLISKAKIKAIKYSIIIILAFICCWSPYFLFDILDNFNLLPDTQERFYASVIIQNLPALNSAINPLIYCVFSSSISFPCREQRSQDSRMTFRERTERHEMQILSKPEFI
# TrxR1 substrate: rat thioredoxin reductase 1 substrate activity | purified TrxR1 substrate turnover, NADPH consumption readout | Potency, µM (highest dose often 114 µM) | 390,000 compounds, 0.01% hits | AID 588456; further: nearly all actives have a fitted effect of over 50% in size
#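 Rat TrxR1, dispensed at 90 nM, was prereduced with 400 uM NADPH (final) for 5 min at ~22 deg C, then incubated with compound 15 min before 400 uM selenite. A first-read NADPH fluorescence drop versus no-compound background flagged substrates.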
# Numbers stand for hits; n = inactive; u = inconclusive; x = no result shown; ! = not active in a repeat; [ ] = dose if it differs, or a comment. The call rests on the fitted dose curve; in most records, active means well fitted curve in the direction sought with a large enough effect; inconclusive means small, poorly fitted or top-dose-only effect, or another doubt; inactive means no such curve, though single readings can be large; an effect the other way counts as inactive or inconclusive.
SMILES,rTrxR1 inhibitor,GALK inh,NPSR antag,TrxR1 substrate
Cc1cc(C)nc(SCc2cc(=O)c(OC(=O)c3ccc(S(=O)(=O)N(C)C)cc3)co2)n1,50µM,n,n,n
C=CCn1c(SCC(=O)NCCCC)nc2scc(-c3ccco3)c2c1=O,44.7µM,n,n,n
COc1ccc(-n2nc(C#N)c(Cl)cc2=O)cc1,6.3µM,n,n,n
COc1ccc(CCN2C(=O)N(c3cccc(C)c3)C(=O)C2CC(=O)Nc2ccccc2)cc1OC (stereo unspecified),n,x,x,n
Cc1ccc2nc(-c3ccc(Cl)c(NC(=O)COc4cccc(C)c4C)c3)oc2c1,n,x,x,n[11.4 µM]
C=CCNc1oc(-c2cccc(Cl)c2)nc1C#N,n,x,x,n
O=C1c2cc(S(=O)(=O)NCCO)ccc2-c2ccc(S(=O)(=O)NCCO)cc21,n[11.4 µM],n,n,n
O=C(C=Cc1cccc(Cl)c1)c1ccccc1,39.8µM,x,x,n
c1ccc2nc3c(cc2c1)CCCC3,n,x,x,n
O=C(CCNc1ccccc1)c1cccc([N+](=O)[O-])c1,1.6µM,n,n,n
O=C1C=CC(=O)N1c1cccc(-c2ccccc2)c1,2.51µM,n,n,n
COc1ccc(CNC(=O)c2cnc(N3CCCC3)nc2C)c(OC)c1,n,x,x,n
Cc1ccc(-n2c(CCC(=O)O)ccc2-c2cccs2)cc1C,44.7µM,n,n,n
Cc1sccc1C1C(C#N)=C(N)SC(N)=C1C#N,x,n,n,x
O=C(CCl)N1c2ccccc2Oc2ccc3ccccc3c21,2.5µM,x,x,n
O=C(CCN1CCc2ccccc2C1)c1ccc2c(c1)OCCO2,0.56µM,n,n,n
COc1cc(-c2nc3sccn3c2Nc2c(C)cccc2C)ccc1O,15.8µM,x,x,n
COc1ccc(C(=O)C(CN2CCCC2)c2ccccc2)cc1 (stereo unspecified),n,n,n,n
Cn1cnc([N+](=O)[O-])c1Oc1ccccc1,45µM,n,n,n
Cc1ccc(CS(=O)(=O)c2ncc(Cl)c(C(=O)Nc3nnc(C(C)C)s3)n2)cc1,32µM,n,x,n
COc1ccc(Br)cc1CNC(=O)CN1CCSc2ccccc21,n,x,x,n
COc1ccc(Cl)c(Cn2cnc3c(cnn3C(C)(C)C)c2=O)c1F,n,x,x,n
CCOC(=O)c1sc2nc(C3CC3)cc(-c3ccc(OC)cc3)c2c1N,50µM,n,n,n
CC(C)Oc1cccc(C(=O)NC(=S)Nc2cccnc2)c1,22µM,n,n,n
COc1cc2nc(NC3CCN(C)CC3)nc(N3CCCN(C)CC3)c2cc1OC,u,x,x,n
SMILES,rTrxR1 inhibitor,GALK inh,NPSR antag,TrxR1 substrate
CC(C)(C)C(=O)OCc1cc(=O)n2nc(C3CCCCC3)sc2n1,n,x,x,n
C[N+](C)(C)CCCC(=O)c1ccc2c(c1)OCO2,n,n,n,n
CCCCn1c(SCC(=O)N2CCCC2)nnc1-c1ccccc1,89µM,n,n,n
CCn1c(SCC(=O)Nc2ccc3c(c2)c2ccccc2n3CC)nnc1-c1ccco1,2.8µM,n,n,n
O=C(Cc1ccc(F)cc1)NO,n,x,x,n
CCOC(=O)c1c(NC(=S)NC)sc2c1CC(C)(C)SC2,11.2µM,n,n,n
Cc1ccnc(SCc2cc(=O)c(OC(=O)c3ccc(S(=O)(=O)N(C)C)cc3)co2)n1,10µM,n,n,n
O=C(/C=C/c1ccccc1Cl)c1ccc(O)cc1,n,n,n,n
O=C1Nc2ccccc2/C1=C/c1ccccc1F,n,n,x,n
Oc1c(C(c2ccccc2Cl)N2CCCC2)ccc2cccnc12 (stereo unspecified),7.08µM,n,10µM,n
COc1cccc(C2C3=C(CCCC3=O)NC3=C2C(=O)c2ccccc23)c1 (stereo unspecified),x,n,n,x
Cc1cccc(NC(=O)CN2C(=O)N/C(=C/c3ccc(C)o3)C2=O)c1,39.8µM,n,n,n
O=C(Nc1cccc2cccnc12)C(Cl)(Cl)Cl,28µM,x,x,n
CC(=O)N1/C(=C/c2ccc(N(C)C)cc2)C(=O)c2ccccc21,40µM,n,n,n
O=[N+]([O-])c1c(Nc2ccccn2)cc(Cl)c2nonc12,1.3µM,x,10µM,n
Cc1ccc(C2=NOC(=O)/C2=C\c2ccc(C)o2)cc1,n,n,u,n
CC1=NN2C(=N)/C(=C\c3cc(C)n(-c4cccc(C)c4)c3C)C(=O)N=C2S1,n,n,13µM,n
COc1ccc(-c2nc(CN3CCC(C(=O)NCCCN4CCN(c5ccccc5F)CC4)CC3)c(C)o2)cc1OC,n,x,x,n
CC(=O)CCc1oc2ccc(C)cc2c1-c1ccc(C)o1,u,n,n,n
CCOC(=O)c1sc(N2C(=O)C(O)=C(C(=O)c3ccco3)C2c2ccco2)nc1C (stereo unspecified),31.6µM,n,x,n
CN(C)CC/C=C1\c2ccccc2COc2ccccc21,31.6µM!,n,n,n
CC1CCCCC1NC(=O)COC(=O)c1c2c(nc3ccccc13)/C(=C\c1ccco1)CC2 (stereo unspecified),14µM,x,x,n
Cc1cccc(C)c1NC(=O)CNC(=O)c1ccc(S(=O)(=O)NCc2ccco2)cc1,28µM,x,x,n
COc1ccc(NC(=O)C(Cl)=C(Cl)Cl)cn1,n,n,n,n
CCOC(=O)c1cc(C#N)c(SCC(=O)OC)[nH]c1=O,u,n,u,n
SMILES,rTrxR1 inhibitor,GALK inh,NPSR antag,TrxR1 substrate
NC1=C(Cl)C(=O)c2ccccc2C1=O,13µM,x,x,n
O=Cc1cccc(OC(=O)/C=C/c2ccco2)c1,32µM,n,x,n
Oc1c(C(c2cccs2)N2CCN(c3ccccc3)CC2)ccc2cccnc12 (stereo unspecified),x,n,15.8µM,x
CCOC(=O)C1CCN(C(=O)Nc2ccc3nc(-c4ccco4)c(-c4ccco4)nc3c2)CC1,3.16µM,n,n,n
O=C(/C=C/c1ccc(Cl)cc1)c1cccnc1,31.6µM,n,n,n
CCCC(=O)C1=C(c2ccccc2)C(C#N)(C#N)C(C#N)=C1N,13µM,n,n,n
C#CCN1C(=O)C(O)(CC(=O)/C=C/c2ccco2)c2ccccc21 (stereo unspecified),40µM,n,n,n
